What all share (assay): NCI-60 one-dose screen, 48 h (100 = growth as untreated, 0 = no growth, -100 = all killed)
What all share (settings): 10 µM

Assay [1] concerns SR leukemia.
Assay [2] has as its system RPMI-8226 leukemia.
The test system of assay [3] is OVCAR-8 ovarian.
Assay [4] deals with OVCAR-5 ovarian.
Assay [5] relates to OVCAR-4 ovarian.
Assay [6] deals with SK-OV-3 ovarian.
Assay [7] relates to IGROV1 ovarian.
For assay [8], the system named is OVCAR-3 ovarian.
The test system of assay [9] is HS 578T breast.
Assay [10] relates to NCI/ADR-RES ovarian.
Assay [11] has as its system T-47D breast.
The test system of assay [12] is BT-549 breast.
Assay [13] relates to MDA-MB-435 melanoma.
Assay [14] deals with SW-620 colon.
The subject of assay [15] is MCF7 breast.
Assay [16] deals with HCT-116 colon.
Assay [17] has as its system HCC-2998 colon.
Assay [18] has as its system KM12 colon.

This is part of a sample that, as a whole, favours compounds with a hit. Of some 83,000 tested, about 20% had one in any assay.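 In brief: 96-well plates, 48 h treatment, single concentration, percent growth endpoint.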 Values without a mark were called inactive. Calls of active or inactive are those of the source. Rule for the calls: active = growth percent below 10; inactive = the rest.

The text below walks through data of PubChem BioAssay (NCI).

On to `Brc1ccc(-c2cn3ccnc3c(-c3ccc(Br)cc3)n2)cc1`, for which the growth in assay [1] was 13.4%; in assay [2], 58.3%; in [3] it was 51.6%; in [4], 82.4%; in assay [5], 62.2%; in assay [6], 55.2%. The growth in assay [7] is 55.8%; in [8] it was 31.9%; in assay [9] it was 61.1%; in assay [10], 19.7%; in [11], 37.2%; in [12] it was 17.6%. For the same compound, the growth in [13] is 3.08% (active); in assay [14] it was 25.4%; in assay [15], 22%; in [16] it was 30%; in assay [17], 60.2%; in [18], 34.6%.

Take `c1ccc(CNc2nc(Nc3ccc(-c4nc5ccccc5[nH]4)cc3)c3cn[nH]c3n2)cc1`: the growth in [1] was -13.8% (active); in assay [2], 2.15% (active); in [3] it was -12.5% (active); in [4] it was 41.1%; in assay [5], 25.7%; in [6] it was 10.8%. Moreover, the growth was 36.2% in assay [7]; -38.1% (active) in assay [8]; -6.55% (active) in [9]; 6.33% (active) in assay [10]; -30.6% (active) in assay [11]; -24.8% (active) in assay [12]. In addition, the growth in [13] is -6.74% (active); in [14], 7.33% (active); in assay [15], 1.71% (active); in assay [16] it was -54.5% (active); in [17], -5.53% (active); in assay [18], 9.4% (active).

Consider `CCN(CC)CCOC(=O)c1ccc(N=Nc2ccc(O)c(OC)c2)cc1`, for which the growth was 84.8% in assay [1]; 99.7% in [2]; 95.1% in [3]; 95.4% in [4]; 111% in assay [5]; 105% in [6]. For the same compound, the growth is 104% in assay [7]; 98.6% in [8]; 98.7% in assay [9]; 101% in assay [10]; 86.6% in assay [11]; 101% in assay [12]. Also, the growth in [13] was 103%; in [14], 103%; in assay [15] it was 95.6%; in [16] it was 93.9%; in assay [17], 103%; in [18] it was 103%.

Regarding `CN(C1c2ccccc2Oc2ccccc21)S(=O)(=O)c1cc(Cl)ccc1Cl`, the growth in assay [1] was 12.8%; in assay [2], 67.3%; in [3], 65.8%; in assay [4] it was 84.4%; in [5] it was 69.2%; in assay [6] it was 54.5%. The growth in assay [7] was 53.8%; in assay [8] it was 19.4%; in assay [9], 76.2%; in assay [10], 51.9%; in assay [11], 39.3%; in assay [12], 71.9%. Further, the growth in assay [13] is 4.17% (active); in [14] it was 30.3%; in [15], 21.4%; in assay [16], 31.3%; in [17] it was 84.3%; in [18], 42.8%.

As for `CCOC(=O)c1c(C(F)(F)F)n([O-])c2ccc(OC)cc2[n+]1=O`, the growth in assay [1] was -13.3% (active); in assay [2], -34.8% (active); in [3], 23.8%; in assay [4], 60.8%; in [5] it was 30.5%; in [6], 23.8%. Besides, the growth in assay [7] is 24.2%; in [8], 32.9%; in [9], 41.1%; in [10], 31.3%; in assay [11], 12%; in assay [12], -3.39% (active). In addition, the growth was 23.6% in assay [13]; 30.2% in assay [14]; 31.9% in assay [15]; 29.4% in assay [16]; 43.8% in assay [17]; 43.7% in assay [18].

For `C/C(=N\NC(=S)N1CCCC1)c1ccccn1`, the growth is 6.59% (active) in assay [1]; 12.9% in assay [2]; 11.1% in assay [3]; 40.3% in [4]; 3.92% (active) in assay [5]; 26.5% in assay [6]. For the same compound, the growth in assay [7] is -3.85% (active); in assay [8], 23.8%; in assay [9], 31.8%; in assay [10], -5.31% (active); in assay [11] it was 18.3%; in assay [12], 28.1%. Further, the growth in assay [13] is 19.2%; in assay [14], 22.6%; in assay [15], 14.2%; in assay [16], 22.3%; in assay [17] it was 14.7%; in assay [18], 17.4%.

Turning to `Nc1ccc2c(c1)Cc1cc(N)c(Cl)cc1-2`, the growth in assay [1] was 88.8%; in assay [2] it was 96.8%; in assay [3] it was 97.9%; in assay [4], 112%; in [5], 84%; in assay [6], 113%. Further, the growth in [7] is 98.2%; in assay [8], 124%; in [9], 89.8%; in assay [10] it was 107%; in assay [11], 54.3%; in [12], 90.3%. Besides, the growth is 94.3% in assay [13]; 108% in assay [14]; 42.6% in assay [15]; 100% in assay [16]; 103% in assay [17]; 108% in assay [18].

For the compound `CN1/C(=C\C(I)C(I)C2=[N+](C)c3ccccc3C2(C)C)C(C)(C)c2ccccc21` (configuration not stated), the growth in assay [1] was 8.27% (active); in assay [2], -10.4% (active); in [3] it was 7.15% (active); in assay [4], 24.9%; in assay [5], 21.6%; in assay [6], -8.39% (active). For the same compound, the growth in assay [7] was 25%; in [8], 13.3%; in assay [9] it was 42.8%; in assay [10], 73%; in assay [11], -0.299% (active); in assay [12] it was 13.3%. Also, the growth in assay [13] is 11.8%; in assay [14] it was 16.1%; in [15] it was 4.83% (active); in assay [16] it was 9.19% (active); in assay [17] it was 12.6%; in assay [18], 13.2%.

For the compound `O=C(Nc1cccc(Cl)c1)Nc1cc2ncncc2cc1OCc1cccc(F)c1`, the growth in assay [1] was -1.31% (active); in assay [2], -0.539% (active); in assay [3] it was 3.52% (active); in assay [4], 29.6%; in [5], 22.4%; in [6], 28.1%. For the same compound, the growth in assay [7] is 19%; in assay [8], 12.6%; in assay [9], 45.9%; in [10], 13.6%; in assay [11], -5.19% (active); in assay [12], 44.8%. The growth is 0.458% (active) in [13]; 23.9% in [14]; 6.04% (active) in assay [15]; 8.63% (active) in assay [16]; 35.7% in assay [17]; 9.08% (active) in assay [18].
